# Laboratory results reported in the supplement of paper PMC3334620.
# In all, about 33,000 sequences were measured (“E-score (-0.5 to 0.5)”: median about -0.035, highest 2% from about 0.34 on). For the sample, the highest values were picked, then their nearest neighbours and some sequences at random.
# Biological target: T1, Mot3 (UniProt P54785)
# T1 sequence: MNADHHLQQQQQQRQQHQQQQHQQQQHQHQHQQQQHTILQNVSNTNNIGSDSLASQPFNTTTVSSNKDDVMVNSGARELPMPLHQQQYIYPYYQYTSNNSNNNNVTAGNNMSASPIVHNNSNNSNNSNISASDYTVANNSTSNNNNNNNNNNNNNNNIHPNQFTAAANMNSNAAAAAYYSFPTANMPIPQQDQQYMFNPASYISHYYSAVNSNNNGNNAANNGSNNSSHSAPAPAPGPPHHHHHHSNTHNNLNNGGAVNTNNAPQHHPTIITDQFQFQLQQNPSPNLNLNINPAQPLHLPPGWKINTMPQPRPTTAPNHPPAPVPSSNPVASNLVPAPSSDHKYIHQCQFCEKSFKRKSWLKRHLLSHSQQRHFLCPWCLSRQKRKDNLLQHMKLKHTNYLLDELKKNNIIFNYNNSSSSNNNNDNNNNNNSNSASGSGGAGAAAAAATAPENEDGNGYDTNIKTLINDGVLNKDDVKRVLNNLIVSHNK
# Experiment: PBM E-score (8-mer binding enrichment) (E-score (-0.5 to 0.5)); higher = stronger / more preferred TF binding
# Conditions: protein concentration: 200 nM; construct: GST-full length
# Summary of the method: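 Full-length yeast transcription factors or their DNA-binding domains, GST-tagged and expressed with PURExpress, were applied at about 100-200 nM to universal all-10-mer Agilent arrays. These arrays had been made double-stranded by primer extension on fresh or once-stripped slides. Detection used fluorescent anti-GST, normalisation used masliner, and E-scores for ungapped eight-base words pooled with reverse complements came from the Universal PBM Analysis Suite.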
row,Sequence,PBM E-score
1,GCCTTGCC,0.416
2,CGACTCAG,-0.219
3,AAGACATC,-0.0992
4,GGATGAAC,-0.105
5,GCTACCAC,-0.216
6,GAGGTAAA,0.0852
7,CAGCCAGA,-0.3
8,GTTCCTGA,0.428
9,ATGAAAGC,0.103
10,CGTTATAA,0.15
11,ATACCCGG,0.0542
12,ATCGTGTA,0.39
13,CTGTAATA,0.238
14,GCGCAAGC,-0.172
15,GGTGGGCA,0.0151
16,GCAGGCGC,0.361
17,ACATGCCA,0.304
18,CAAGGCCG,-0.0783
19,ATGTAATG,0.395
20,ATGTTAAA,0.392
21,TGCAGCCA,-0.192
22,CCGTGTAA,0.403
23,TATTTAGA,0.184
24,CGTACCAC,-0.0328
25,AGGTCGAA,0.00993

row,Sequence,PBM E-score
1,CTGAGGTC,-0.255
2,AAGGAATT,-0.0259
3,AAAAGGAA,0.36
4,CCCTTGTA,0.237
5,ATCGGCAT,-0.0895
6,AAGCCTCC,-0.243
7,CGGCAATA,0.0917
8,TACGAACA,0.18
9,AGGAAAAC,0.416
10,AAGCAAGC,-0.162
11,GTGTAAAA,0.377
12,AGTTCGAC,0.0301
13,ATGTTAAT,0.338
14,AAGTAGGG,-0.08
15,ACAAAGGC,0.36
16,AGCAGGTA,0.328
17,GCAAAAAA,0.203
18,AAATGCCT,0.377
19,CATACACA,0.219
20,CGGAATAG,-0.201
21,AGCTCAGC,-0.206
22,GGGTAATA,0.17
23,AGGAACCA,0.419
24,GATGACGC,0.0115
25,GAAAGGTA,0.228

row,Sequence,PBM E-score
1,AAGAGCTC,0.00626
2,CGGGGATC,-0.303
3,CCTGTAAC,0.295
4,TTACATAA,0.408
5,CGAGGAAC,0.285
6,GTACCTAA,0.374
7,GTTTCCAA,-0.12
8,AGGCACGA,0.491
9,AACTTAAA,0.212
10,CAACAGGA,0.172
11,CGCTCTTC,-0.174
12,AGGATACT,-0.12
13,GGCAGGCA,0.481
14,CGGGCAAA,0.0704
15,ACACGTTG,0.305
16,ATGGGCAC,0.333
17,CCTTAAGC,0.0192
18,AACCTGGG,0.0477
19,GCCTGTAA,0.391
20,AATAAGTA,0.124
21,AACATGTC,0.296
22,GCAGGAGC,0.0355
23,AGCTATGC,-0.0718
24,AGACATGC,0.0904
25,CCAAAGGC,0.145

row,Sequence,PBM E-score
1,CGTGTAGC,0.228
2,AGTTAGAT,0.0673
3,CAGGAATG,-0.0291
4,ATAGTGCA,0.134
5,ACAGGTAC,0.423
6,TGTCTCAA,-0.078
7,AGTTCGCG,-0.0658
8,CCCAGGCG,-0.061
9,AGCTGGAA,-0.29
10,AGCCTAAA,0.178
11,GACTGATA,-0.216
12,ATTACAAC,0.286
13,CTGCTGAC,0.0167
14,ATAGGATA,0.00177
15,ACCCGACA,-0.0489
16,TAGTGGAA,-0.00095
17,CCATGATA,-0.147
18,GTCATGCA,0.0879
19,TACATACA,0.355
20,CCCTTCGA,0.0666
21,CGTAGGAC,-0.166
22,GGCACCTA,0.357
23,TCAAGGAA,0.363
24,CCGCCTAC,-0.166
25,ACGTGTAC,0.343

row,Sequence,PBM E-score
1,CTGAACCA,0.0648
2,CAAGGCCA,0.0593
3,TCGGAACA,0.056
4,ACATGTGA,0.225
5,AAATAGCG,0.11
6,AAGCAATC,-0.0271
7,AGGAAAAT,0.416
8,GCACTTAA,0.133
9,CGCGAGAC,-0.11
10,AAACTTCG,0.0118
11,CTCCAAAA,-0.179
12,CTACGCGA,0.232
13,AGCAAGGG,-0.137
14,ACTTCTGA,-0.101
15,GTTACGCA,0.207
16,CGTGTTAG,0.354
17,TGTTATAA,0.35
18,ACATGATA,0.35
19,CTACACGA,0.377
20,AGAGTTCC,-0.135
21,AACATGAA,0.305
22,TAGGCATA,0.28
23,CAGTGTAA,0.225
24,AACACGTC,0.316
25,CTGTAAAC,0.295

row,Sequence,PBM E-score
1,ATGCAATG,-0.0896
2,CATGCATG,0.0529
3,GGCTAACC,0.0149
4,AATTACCC,-0.0825
5,AGTAGGAT,0.0448
6,ACTGGCCC,-0.252
7,CTCATGGA,0.261
8,ATTTCCAA,0.0549
9,GTATCGTA,0.197
10,CTGTTAAA,0.238
11,AATGTAAA,0.374
12,CCAGGCCC,-0.101
13,AAGGATCA,0.0089
14,ATGGAAGC,-0.191
15,ACTTACAC,0.217
16,AGGCACTC,0.481
17,ACCTAGGT,0.124
18,ATTACAAG,0.388
19,GTCTCATA,-0.0702
20,AAGTGCTC,-0.203
21,CGGAAACA,0.0963
22,CATCTGGC,-0.139
23,ATTGTGTC,0.139
24,ATACATGG,0.374
25,AACATGAG,0.277

row,Sequence,PBM E-score
1,CAGCCGCG,-0.0863
2,AGTAGAAG,0.0882
3,CCTTTACG,0.172
4,GGACACCA,-0.23
5,AGAATCAC,-0.211
6,GAGGAGGC,-0.0566
7,ATGAGGCG,-0.119
8,GCGCCTAC,0.358
9,CCGTGTAC,0.34
10,ATAGGGAA,0.00264
11,ACTGCGGC,-0.227
12,CGTGTCAG,0.223
13,CTACAGGC,0.354
14,CGACAGAA,-0.216
15,CACACGGA,0.0661
16,CAAAGCCC,-0.0136
17,AGAGGCCA,-0.274
18,GGCAGGTA,0.277
19,GAAGGTGC,0.136
20,CGTTGGCA,0.00506
21,CGTTAACA,0.244
22,GTGAAGTA,0.0411
23,ACCATCAA,-0.0603
24,GGAGGCCA,-0.34
25,ATGAACCG,0.0149
